# Laboratory results published in PubChem BioAssay.
# Where “and” joins values, the source holds several entries; their conditions need not be identical. Identical values can stand only once. Results filed as inconclusive are left out. Calls of active or inactive are those of the source. Unless noted, no rule for the calls is given here. Where a SMILES comes first, the peptide text is derived from it. [ ]: non-standard residue; d: D form. The star is where a group is joined. Sta = CC(C)C[C@H](N)[C@@H](O)CC(=O)O; Isovaleryl = CC(C)CC(=O)*
# Tests used:
# [1] = compounds altering circadian rhythm period length – cell-based, LOPAC library, luminescence reporter (AID 2774); details: circadian reporter cells, at 7 µM, actives lie on both sides;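 also: values are relative to mean of DMSO wells on each plate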
# [2] = compounds altering viability of human ES cells (AID 493140); details: human embryonic stem cell survival screen; stronger effect = higher value;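 also: cells exposed to compounds for four days before counting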
# [3] = test system: Hepatitis C virus NS3 helicase; assay: blockers of NS3h binding to ssDNA – biochemical, fluorescence polarization, LOPAC1280 library, primary screen (AID 687035; in the data active = inhibition above about 37%); details: Purified HCV NS3 helicase, Cy5-dT15 ssDNA binding fluorescence polarization; stronger effect = higher value; concentration not given here
# [4] = compounds altering Cy5-DNA-NS3h complex signal – biochemical, LOPAC1280, artefact control for HCV NS3 helicase inhibitor project (AID 687037); details: Cy5-DNA-NS3h complex fluorescence interference counterscreen
# [5] = blockers of cellular phospholipid synthesis – cell-based, LOPAC library, screen 4, primary screen (AID 1347384); details: animal cells, phospholipid biosynthesis inhibition screen; at 10 µM
# [6] = viability loss in pontine glioma line – cell-based, SU-DIPG-XIII, MIPE5.0, CellTiter-Glo, qHTS, dose response (AID 1347064; cut-off not given, nearly all actives have AC50 up to about 23 µM;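 as to AC50: cells exposed to compound for 48 hours before the viability read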); details: CellTiter-Glo ATP luminescence
# [7] = growth inhibition of DIPG cells – cell-based, MIPE4.0 library, CellTiter-Glo luminescence, qHTS (AID 1347066; cut-off not given, nearly all actives have AC50 up to about 30 µM;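 also: cells exposed to compound for 48 hours before readout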); details: SU-DIPG-VI viability, CellTiter-Glo ATP luminescence
# [8] = JHH-DIPG-1 glioma cell viability, MIPE5.0 library, CellTiter-Glo luminescence, qHTS (AID 1347067; cut-off not given, nearly all actives have AC50 up to about 26 µM;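 also: cells exposed to compound for 48 hours before readout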); details: JHH-DIPG-1 glioma viability, CellTiter-Glo ATP luminescence
# [9] = viability loss in pontine glioma line – cell-based, SU-DIPG-XXV, MIPE5.0, CellTiter-Glo, qHTS, dose response (AID 1347065; cut-off not given, nearly all actives have AC50 up to about 26 µM;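 also: cells exposed to compound for 48 hours before ATP readout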); details: CellTiter-Glo ATP luminescence
# [10] = viability loss in pontine glioma line – cell-based, SU-DIPG-IV, MIPE4.0, CellTiter-Glo, qHTS, dose response (AID 1347063; cut-off not given, nearly all actives have AC50 up to about 30 µM;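 also: compound exposure lasted 48 hours before the viability readout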); details: CellTiter-Glo ATP luminescence
# [11] = compounds altering HSF1 focus formation in cells – imaging, Selleck Cancer Library (AID 1347162; in the data active = plate-normalised HSF1 focus index below about 0.46); details: human cells, HSF1 nuclear foci imaging, at 10 µM; SSMD: measured here: HSF1 foci SSMD mean; cell count: measured here: cell number; plate-normalised HSF1 focus index: stronger effect = lower value
# [12] = growth inhibition, single agent or in combination, cell-based, chromothripsis tumors, cisplatin or BGB combos (AID 1671449; in the data active = inhibition above about 80%;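 also: cells exposed for 96 hours; 0% = vehicle DMSO and 100% = killing by high DMSO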); details: LFS_MB_P medulloblastoma cells
# [13] = growth inhibition, single agent and combos, cell-based, chromothripsis tumors, cisplatin or BGB combos (AID 1671450; in the data active = inhibition above about 80%;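 also: cells exposed to compound for four days; 0% = vehicle DMSO and 100% = cell killing by high DMSO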); details: HDN33 neuroblastoma cells, stronger effect = higher value
# [14] = growth inhibition, single agents and combos, ICB984, cell-based, cisplatin or BGB combos, synergistic combos for chromothripsis tumors (AID 1671451); details: ICB984 medulloblastoma cells, drug combinations, stronger effect = higher value;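 also: cells exposed for 96 hours before readout; 0% = vehicle DMSO and 100% = killing by high DMSO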
# [15] = growth inhibition, single agents and combos, HTB85, cell-based, BGB or cisplatin IC20 combos, synergistic combos for chromothripsis tumors (AID 1671453; in the data active = inhibition above about 80%;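 also: cells exposed for 96 hours before readout; 0% = vehicle DMSO and 100% = high DMSO killing control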); details: HTB85 osteosarcoma cells, drug combinations, stronger effect = higher value
# [16] = growth inhibition, MDA-MB-436, cell-based, BGB or cisplatin combos, synergistic combos for chromothripsis tumors (AID 1671458); details: MDA-MB-436 breast carcinoma growth inhibition, drug combinations, stronger effect = higher value;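 also: cells exposed for 96 hours; 0% = vehicle DMSO and 100% = killing by high DMSO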
# [17] = BT084 cell growth, single and combined drugs, ICGC_MB145, cisplatin and BGB IC40 combos (AID 1671461; in the data active = inhibition above about 80%;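 also: cells exposed to drugs for 96 hours; 0% = vehicle DMSO and 100% = high DMSO full killing control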); details: BT084 medulloblastoma cells, drug combinations, stronger effect = higher value
# [18] = RCMB18 cell growth, single agent and combined, cisplatin and BGB IC40 combos (AID 1671462; in the data active = inhibition above about 80%;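 also: cells exposed to compound for four days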); details: RCMB18 medulloblastoma cells, stronger effect = higher value
# [19] = CRL1545 cell growth, single agent and combined, cisplatin and BGB IC20 combos (AID 1671464; in the data active = inhibition above about 80%;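 also: cells exposed to compound for 96 hours before readout; 0% = vehicle DMSO and 100% = high DMSO killing control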); details: CRL1545 osteosarcoma cells, stronger effect = higher value
# [20] = measured here: with BGB IC20 combination, at 0.5 µM
# [21] = measured here: with cisplatin IC20 combination, at 0.5 µM
structure (smiles),measurement,setting,value
CN(C)C/C=C(/c1ccc(Br)cc1)c1cccnc1,period change,[1],-0.15 h (inactive)
same,survival,[2],24.8 (inactive)
same,inhibition,[3],1% (inactive)
same,fluorescence ratio (interference),[4],1 (inactive)
same,outcome,[5],inactive
c1cc(CN2CCCCC2)cc(OCCCNc2nc3ccccc3s2)c1,period change,[1],-0.085 h (inactive)
same,inhibition,[3],-2% (inactive)
same,fluorescence ratio (interference),[4],1 (inactive)
same,outcome,[5],inactive
COC(=O)[C@@H]1CC2=CC(=O)CC[C@]2(C)[C@@]23O[C@@H]2C[C@@]2(C)[C@@H](CC[C@@]24CCC(=O)O4)[C@H]13,outcome,[6],inactive
same,outcome,[7],inactive
same,outcome,[8],inactive
CCOC(=O)c1cnc2c(cnn2CC)c1NN=C(C)C,period change,[1],0.065 h (inactive)
same,inhibition,[3],-2% (inactive)
same,fluorescence ratio (interference),[4],1 (inactive)
same,outcome,[5],inactive
CN(C(=O)c1c(O)c2ccccc2n(C)c1=O)c1ccccc1,outcome,[8],inactive
Cc1ccc(=O)n(-c2ccccc2)c1,period change,[1],-0.085 h (inactive)
same,inhibition,[3],-4% (inactive)
same,fluorescence ratio (interference),[4],1 (inactive)
same,outcome,[5],inactive
COCC(=O)O[C@]1(CCN(C)CCCc2nc3ccccc3[nH]2)CCc2cc(F)ccc2[C@@H]1C(C)C,period change,[1],-0.16 h (inactive)
same,inhibition,[3],-2% (inactive)
same,fluorescence ratio (interference),[4],1 (inactive)
same,outcome,[5],inactive
Cc1ccc2c(c1)c1c3n2CCNC3CCC1 (configuration not stated),survival,[2],11.2 (inactive)
C1COC(NC(C2CC2)C2CC2)=N1,period change,[1],0.03 h (inactive)
same,survival,[2],19 (inactive)
same,inhibition,[3],0% (inactive)
same,fluorescence ratio (interference),[4],1 (inactive)
same,outcome,[6],inactive
same,outcome,[9],inactive
same,outcome,[7],inactive
same,outcome,[8],inactive
same,outcome,[5],inactive
OC(CN1CCC(Cc2ccc(F)cc2)CC1)c1ccc(Cl)cc1 (configuration not stated),inhibition,[3],-3% (inactive)
same,fluorescence ratio (interference),[4],1 (inactive)
same,outcome,[10],inactive
same,outcome,[7],inactive
same,outcome,[5],inactive
CC[N+](CC)(CC)CCOc1ccc(/C=C/c2ccccc2)cc1,inhibition,[3],-3% (inactive)
same,fluorescence ratio (interference),[4],1 (inactive)
same,outcome,[5],inactive
C[C@@H](NCCCc1cccc(C(F)(F)F)c1)c1cccc2ccccc12,outcome,[10],inactive
same,AC50,[6],18.6 µM (active)
same,AC50,[9],14.8 µM (active)
same,outcome,[7],inactive
same,AC50,[8],16.6 µM (active)
CC(C)CC(=O)N[C@H](C(=O)N[C@H](C(=O)N[C@@H](CC(C)C)[C@@H](O)CC(=O)N[C@@H](C)C(=O)N[C@@H](CC(C)C)[C@@H](O)CC(=O)O)C(C)C)C(C)C (Isovaleryl-VV[Sta]A[Sta]-OH),outcome,[10],inactive
same,outcome,[6],inactive
same,outcome,[9],inactive
same,outcome,[7],inactive
same,outcome,[8],inactive
O=C(NOCC1CC1)c1ccc(F)c(F)c1Nc1ccc(I)cc1Cl,AC50,[10],20.9 µM (active)
same,AC50,[6],3.32 µM (active)
same,AC50,[9],2.35 µM (active)
same,AC50,[7],10.5 µM (active)
same,AC50,[8],1.86 µM (active)
C[C@H]1C[C@H]2[C@@H]3CCC4=CC(=O)C=C[C@]4(C)[C@H]3C(=O)C[C@]2(C)[C@@]1(O)C(=O)CO,outcome,[10],inactive
same,outcome,[9],inactive
same,outcome,[7],inactive
same,outcome,[8],inactive
CNC(=O)c1cc(Oc2ccc(NC(=O)Nc3ccc(Cl)c(C(F)(F)F)c3)cc2)ccn1,AC50,[10],20.9 µM (active)
same,AC50,[9],10.5 µM (active)
same,AC50,[7],20.9 µM (active)
same,AC50,[8],4.17 µM (active)
same,SSMD,[11],0.678
same,cell count,[11],6960
same,plate-normalised HSF1 focus index,[11],1.05 (inactive)
CCCCCOC(=O)Nc1nc(=O)n([C@@H]2O[C@H](C)[C@@H](O)[C@H]2O)cc1F,outcome,[10],inactive
same,outcome,[6],inactive
same,outcome,[7],inactive
same,outcome,[8],inactive
same,SSMD,[11],2.2
same,cell count,[11],7640
same,plate-normalised HSF1 focus index,[11],1.08 (inactive)
same,inhibition,"[12]; at 0.5 µM, stronger effect = higher value",1.4% (inactive) and -21.9% (inactive)
same,inhibition,"[12]; measured here: combination with BGB IC20, at 0.005 µM",-14.6% and -21.7%
same,inhibition,"[12]; measured here: combination with BGB IC40, at 0.005 µM",-20.4% and -20.9%
same,inhibition,"[12]; measured here: combination with BGB IC40, at 0.05 µM",-19.6% and -29%
same,inhibition,"[12]; measured here: combination with cisplatin, at 0.5 µM, stronger effect = higher value",-27.7% and -33.8%
same,inhibition,"[12]; measured here: combination with cisplatin, at 5 µM, stronger effect = higher value",-25.5% and -51.4%
same,inhibition,"[13]; BGB combo, at 5 µM",-43.4% and -24%
same,inhibition,[13]; at 0.5 µM,-46.5% (inactive) and -7.86% (inactive)
same,inhibition,"[13]; cisplatin combo, at 5 µM",-42.6% and -1.99%
same,inhibition,[13]; [20],-56.7% and -7.65%
same,inhibition,[13]; [21],-38% and 1.73%
same,inhibition,"[13]; single agent, at 5 µM",-49.4% and -2.05%
same,inhibition,"[14]; BGB IC20 combo, at 0.005 µM",4.24% and 4.65%
same,inhibition,"[14]; BGB IC40 combo, at 0.005 µM",-24.4% and -11%
same,inhibition,"[14]; BGB IC40 combo, at 0.05 µM",-29.4% and -22.1%
same,inhibition,[14]; at 0.5 µM,-39.5% (inactive) and -17.6% (inactive)
same,inhibition,"[14]; cisplatin combo, at 0.05 µM",-33% and -26.5%
same,inhibition,"[14]; cisplatin combo, at 0.5 µM",-46.4% and -4.14%
same,inhibition,"[14]; cisplatin combo, at 5 µM",-48.1% and -27.4%
same,inhibition,"[14]; measured here: 5 uM single agent, at 5 µM",-17.2% and -23.5%
same,inhibition,[15]; at 0.5 µM,-24.5% (inactive) and -10.3% (inactive)
same,inhibition,"[15]; measured here: with BGB IC20, at 0.5 µM",-20% and -11.5%
same,inhibition,"[15]; measured here: with BGB IC20, at 5 µM",-100% and -18.6%
same,inhibition,"[15]; measured here: with cisplatin IC20, at 0.5 µM",-35.2% and -21.3%
same,inhibition,"[15]; measured here: with cisplatin IC20, at 5 µM",-30% and -33.3%
same,inhibition,"[15]; single agent, at 5 µM",-21% and -4.05%
same,inhibition,[16]; at 0.5 µM,-36.5% (inactive) and -2.12% (inactive)
same,inhibition,"[16]; measured here: BGB combination, at 0.5 µM",-31.4% and -6.87%
same,inhibition,"[16]; measured here: BGB combination, at 5 µM",-29.8% and -7.46%
same,inhibition,"[16]; measured here: cisplatin combination, at 0.5 µM",-50.7% and -2.06%
same,inhibition,"[16]; measured here: cisplatin combination, at 5 µM",-40.9% and -28%
same,inhibition,[17]; at 0.5 µM,-20.5% (inactive) and -7.04% (inactive)
same,inhibition,"[17]; cisplatin combination, at 0.5 µM",-5.51% and -26.5%
same,inhibition,"[17]; cisplatin combination, at 5 µM",-19.4% and -8.1%
same,inhibition,"[17]; measured here: BGB IC40 combination 0.05 uM, at 0.05 µM",-7.71% and -17.1%
same,inhibition,"[17]; single agent, at 5 µM",-28.9% and -3.19%
same,inhibition,[18]; at 0.5 µM,-0.93% (inactive) and -5.48% (inactive)
same,inhibition,"[18]; cisplatin combo, at 5 µM",-35.1% and -36.1%
same,inhibition,"[18]; measured here: BGB IC40 combination, at 0.05 µM",-29.7% and -0.207%
same,inhibition,"[18]; measured here: combination with cisplatin, at 0.5 µM",-33.1% and 15.5%
same,inhibition,"[18]; single agent, at 5 µM",-11.2% and -19.2%
same,inhibition,[19]; at 0.5 µM,-52.6% (inactive) and -13.7% (inactive)
same,inhibition,[19]; [20],-42.3% and -20.5%
same,inhibition,[19]; [21],-61.3% and -12%
same,inhibition,"[19]; single agent, at 0.05 µM",-66.9% and -17.4%
same,inhibition,"[19]; single agent, at 5 µM",-52.4% and -6.48%
